Many of the other results were omitted from the sample, so hits are more common in it than they were.
Methyltransferases: Primary Screen for Target Class Profiling of Small Molecule Inhibitors of Methyltransferases; purified enzyme, MTase-Glo SAH luminescence; hits give low values; calls only at 40 µM; 3.9% of 25,000 active; AID 1745853, 2022; call rule not given here
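Each enzyme was assayed with SAM and its substrate. SAH formation detected by MTase-Glo luminescence; single-point 40 uM screen[…].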
MTase-Glo counter: Counterscreen for Target Class Profiling of Small Molecule Inhibitors of Methyltransferases | 6% of 180 active | shares compounds with Methyltransferases | MTase-Glo coupled enzymes, SAH conversion luminescence, no MTase | Potency, µM (titrated, usually from 57.3 µM), most hits filed as inhibitors; active = well fitted inhibition curve with a large enough effect
Large screens that a line does not name were inactive (follow-up assays come after a bar, where shown).

Cc1ccc(C2c3cccn3-c3ccccc3CN2C(=O)Nc2cccc(Br)c2)cc1 (stereo unspecified)	none
C=C[C@H]1CN2CC[C@H]1C[C@@H]2[C@@H](O)c1ccnc2ccccc12	none
CC[C@H]1CN2CC[C@H]1C[C@@H]2CNCc1ccc(-c2ccccc2)cc1	Methyltransferases active | MTase-Glo counter inactive
Cc1cc(NC(=O)N2Cc3ccccc3-n3cccc3C2C)ccc1Br (stereo unspecified)	none
CCOc1ccc(NC(=O)N2Cc3ccccc3-n3cccc3C2c2ccc(N(C)C)cc2)cc1 (stereo unspecified)	none
COc1ccccc1-c1cc([C@H]2CN3CC[C@H]2C[C@@H]3CNS(=O)(=O)c2ccccc2)n(C)n1	none
CSc1ccc(C2c3cccn3-c3ccccc3CN2C(=O)Nc2ccccc2)cc1 (stereo unspecified)	none
CCOc1ccc(C2c3cccn3-c3ccccc3CN2C(=O)Nc2ccc(Cl)cc2)cc1 (stereo unspecified)	none
COc1ccc(NC(=O)N2Cc3ccccc3-n3cccc3C2C)cc1OC (stereo unspecified)	none
C=C[C@H]1CN2CC[C@H]1C[C@@H]2CNC(=O)Nc1ccc(Br)cc1	Methyltransferases active | MTase-Glo counter inactive
Cc1ccc(NC(=O)N2Cc3ccccc3-n3cccc3C2c2ccc(F)cc2)cc1 (stereo unspecified)	none
COc1ccc(C2c3cccn3-c3ccccc3CN2C(=O)Nc2ccccc2C)cc1 (stereo unspecified)	none
COC(=O)c1ccc(NC(=O)N2Cc3ccccc3-n3cccc3C2c2ccccc2Cl)cc1 (stereo unspecified)	none
Oc1ccc2c(c1)C13CCCC[C@H]1[C@@H](C2)N(CC1CCC1)CC3	Methyltransferases active
CCCN1CCc2cccc3c2[C@H]1Cc1ccc(O)c(O)c1-3	Methyltransferases active
Cc1ccccc1NC(=O)N1Cc2ccccc2-n2cccc2C1c1ccccc1Cl (stereo unspecified)	none
COc1ccc(C2c3cccn3-c3ccccc3CN2C(=O)Nc2ccc(OC)c(OC)c2)cc1 (stereo unspecified)	none
COc1ccc(C2c3cccn3-c3ccccc3CN2C(=O)Nc2cc(C)ccc2C)cc1OC (stereo unspecified)	none
CCCNC(=O)N1Cc2ccccc2-n2cccc2C1c1ccc(CC)cc1 (stereo unspecified)	none
CCOc1ccc(C2c3cccn3-c3ccccc3CN2C(=O)Nc2ccccc2CC)cc1 (stereo unspecified)	none
COc1ccc(C)cc1NC(=O)N1Cc2ccccc2-n2cccc2C1c1ccc(N(C)C)cc1 (stereo unspecified)	none
Cc1cccc(NC(=O)N2Cc3ccccc3-n3cccc3C2c2cccc(C)c2)c1 (stereo unspecified)	none
CCCN1CCO[C@@H]2c3cc(O)ccc3OC[C@H]21	none
CC1c2cccn2-c2ccccc2CN1C(=O)Nc1cccc2c1CCCC2 (stereo unspecified)	none
CS(=O)(=O)NC[C@H]1C[C@@H]2CCN1C[C@@H]2CN1CCc2ccccc2C1	none
Cc1c(Cl)cccc1NC(=O)N1Cc2ccccc2-n2cccc2C1c1cccs1 (stereo unspecified)	none
COc1cc(OC)c(NC(=O)N2Cc3ccccc3-n3cccc3C2c2cccs2)cc1Cl (stereo unspecified)	none
CCOc1ccc(C2c3cccn3-c3ccccc3CN2C(=O)Nc2ccccc2C(=O)OC)cc1 (stereo unspecified)	none
CCCNC(=O)N1Cc2ccccc2-n2cccc2C1c1cccc(Cl)c1 (stereo unspecified)	none
O=C(Nc1ccccc1)N1Cc2ccccc2-n2cccc2C1c1cccc(Cl)c1 (stereo unspecified)	none
Cc1ccccc1C1c2cccn2-c2ccccc2CN1C(=O)Nc1ccc(Br)cc1 (stereo unspecified)	none
O=C(Nc1ccccc1)N1Cc2ccccc2-n2cccc2C1c1cc(F)cc(F)c1 (stereo unspecified)	none
COc1ccc(NC(=O)N2Cc3ccccc3-n3cccc3C2c2cccc(C)c2)cc1OC (stereo unspecified)	none
CCOc1ccccc1NC(=O)N1Cc2ccccc2-n2cccc2C1c1ccccc1C (stereo unspecified)	none
CCC1c2cccn2-c2ccccc2CN1C(=O)Nc1ccc(OC)cc1 (stereo unspecified)	none
COC(=O)CCNC(=O)N1Cc2ccccc2-n2cccc2C1c1ccc(C(C)C)cc1 (stereo unspecified)	none
Cn1nc(-c2cccs2)cc1[C@H]1CN2CC[C@H]1C[C@@H]2CNC(=O)C1CCCCC1	none
CC(C)NC(=O)N1Cc2ccccc2-n2cccc2C1c1cccs1 (stereo unspecified)	none
